Records with an inconclusive call do not appear. Activity calls are given as the source filed them. Rule for the calls: active = hit-call score of the fitted dose curve at least 0.9, where 1 is the maximum; inconclusive = response in the unintended direction; inactive = score below 0.9.
How the values were obtained:
[1] = target: rat Serotonin, 5-Hydroxytryptamine Receptor 1 (5HT1), Non-Selective Binding, Htr1a (gene 24473) (UniProt P19327); assay: NVS_GPCR_r5HT1_NonSelective: NovaScreen (NVS) G Protein-Coupled Receptor Assay for rat Serotonin, 5-Hydroxytryptamine Receptor 1 (5HT1), Non-Selective Binding (AID 2283286)
rat Serotonin, 5-Hydroxytryptamine Receptor 1 (5HT1), Non-Selective Binding, Htr1a (gene 24473), sequence (P19327 whole entry, looked up): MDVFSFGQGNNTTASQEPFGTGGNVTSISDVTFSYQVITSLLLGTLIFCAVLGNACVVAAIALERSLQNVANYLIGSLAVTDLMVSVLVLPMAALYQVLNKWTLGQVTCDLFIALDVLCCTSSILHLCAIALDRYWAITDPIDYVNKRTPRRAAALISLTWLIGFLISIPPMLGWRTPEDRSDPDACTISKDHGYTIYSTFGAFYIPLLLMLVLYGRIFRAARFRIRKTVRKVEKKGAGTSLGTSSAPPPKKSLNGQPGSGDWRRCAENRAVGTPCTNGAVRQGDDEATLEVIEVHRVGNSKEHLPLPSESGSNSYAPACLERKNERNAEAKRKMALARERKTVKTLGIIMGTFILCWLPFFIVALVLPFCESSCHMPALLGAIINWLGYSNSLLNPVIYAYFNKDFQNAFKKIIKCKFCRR
Procedure, shortened: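 Rat cortical membranes, radioligand displacement, 1 h incubation, read by filter scintillation. Primary screen in duplicate at 25 uM. Hits (e.g. ≥30% inhibition) went to concentration-response up to 50 uM, fitted as loss of binding versus DMSO.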

[2] = test system: rat Adrenergic, Alpha 1B Receptor (Adra1B), gene 24173; assay: NVS_GPCR_rAdra1B: NovaScreen (NVS) G Protein-Coupled Receptor Assay for rat Adrenergic, Alpha 1B Receptor (Adra1B) (AID 2283297)
Procedure, shortened: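 Rat liver membranes, radioligand displacement with filter-based scintillation detection, 1 h incubation. Primary screen in duplicate at 25 uM; actives retested in concentration series; activity relative to DMSO.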

[3] = target: mouse Cholecystokinin, CCK1 Receptor (CCKA), Cckar (gene 12425) (UniProt O08786); assay: NVS_GPCR_mCCKAPeripheral: NovaScreen (NVS) G Protein-Coupled Receptor Assay for mouse Cholecystokinin, CCK1 Receptor (CCKA) (AID 2283285)
mouse Cholecystokinin, CCK1 Receptor (CCKA), Cckar (gene 12425), sequence (O08786 whole entry, looked up): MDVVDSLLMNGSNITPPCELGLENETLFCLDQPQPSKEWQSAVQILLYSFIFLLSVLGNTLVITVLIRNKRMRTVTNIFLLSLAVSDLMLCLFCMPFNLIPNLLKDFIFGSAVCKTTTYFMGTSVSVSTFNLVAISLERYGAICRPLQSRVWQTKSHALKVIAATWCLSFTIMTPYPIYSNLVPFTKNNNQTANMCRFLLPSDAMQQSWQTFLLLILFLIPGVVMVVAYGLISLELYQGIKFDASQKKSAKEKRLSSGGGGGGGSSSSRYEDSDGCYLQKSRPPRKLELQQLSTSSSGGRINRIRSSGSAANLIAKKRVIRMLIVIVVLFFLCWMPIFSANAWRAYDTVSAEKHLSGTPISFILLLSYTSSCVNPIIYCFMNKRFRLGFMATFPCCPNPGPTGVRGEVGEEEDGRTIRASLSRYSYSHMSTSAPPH
Procedure, shortened: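 Radioligand competitive displacement on mouse pancreatic membranes, 2 h incubation; filter-based scintillation counting, loss of signal versus DMSO. Single-concentration screen at 25 uM in duplicate, actives retested in concentration-response up to 50 uM.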

[4] = test system: rabbit Platelet Activating Factor Receptor (PAF), gene 100354046; assay: NVS_GPCR_rabPAF: NovaScreen (NVS) G Protein-Coupled Receptor Assay for rabbit Platelet Activating Factor Receptor (PAF) (AID 2283287)
Procedure, shortened: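 Rabbit platelet membrane preparation; radioligand displacement read by filter-based scintillation counting 1 h after dosing, loss of signal versus DMSO. Primary screen in duplicate at 25 uM, actives followed up in concentration series.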

[5] = test system: guinea pig Atrionatriuretic Peptide Receptor A (ANPA), gene 100135578; assay: NVS_GPCR_gANPA: NovaScreen (NVS) G Protein-Coupled Receptor Assay for guinea pig Atrionatriuretic Peptide Receptor A (ANPA) (AID 2283291)
Procedure, shortened: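 Radioligand binding to guinea pig cerebellar membranes was measured after 1 h by filter-based scintillation counting. Chemicals were tested in duplicate at 25 uM, with hits run in concentration-response to a maximum of 50 uM. Binding loss was fitted against DMSO.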

[6] = target: rat Adrenergic Receptor, Beta (Adrb), Non-selective Binding, Adrb1 (gene 24925) (UniProt P18090); assay: NVS_GPCR_rAdrb_NonSelective: NovaScreen (NVS) G Protein-Coupled Receptor Assay for rat Adrenergic Receptor, Beta (Adrb), Non-selective Binding (AID 2283298)
rat Adrenergic Receptor, Beta (Adrb), Non-selective Binding, Adrb1 (gene 24925), sequence (P18090 whole entry, looked up): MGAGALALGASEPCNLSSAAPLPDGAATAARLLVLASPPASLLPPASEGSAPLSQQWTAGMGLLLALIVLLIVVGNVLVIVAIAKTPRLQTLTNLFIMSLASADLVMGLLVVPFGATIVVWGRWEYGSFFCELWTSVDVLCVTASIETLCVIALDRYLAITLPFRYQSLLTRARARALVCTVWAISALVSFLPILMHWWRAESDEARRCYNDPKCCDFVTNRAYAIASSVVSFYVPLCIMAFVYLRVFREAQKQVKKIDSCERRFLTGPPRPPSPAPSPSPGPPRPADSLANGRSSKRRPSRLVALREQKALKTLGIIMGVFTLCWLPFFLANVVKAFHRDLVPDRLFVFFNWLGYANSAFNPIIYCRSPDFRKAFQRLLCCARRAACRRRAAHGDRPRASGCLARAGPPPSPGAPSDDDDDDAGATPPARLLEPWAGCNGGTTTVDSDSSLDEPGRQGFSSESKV
Procedure, shortened: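 Non-selective beta-adrenergic radioligand binding in rat cortical membranes, 1 h incubation, filter-based scintillation read-out. Primary screen 25 uM in duplicate; hits retested in concentration-response up to 50 uM, DMSO baseline.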

[7] = target: rat Gamma-Aminobutyric Acid Type B Receptor (GABBR), Gabbr1 (gene 81657) (UniProt Q9Z0U4); assay: NVS_GPCR_rGABBR: NovaScreen (NVS) G Protein-Coupled Receptor Assay for rat Gamma-Aminobutyric Acid Type B Receptor (GABBR) (AID 2283301)
Procedure, shortened: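 Radioligand displacement on rat cortical membranes, 1 h, filter-based scintillation counting. Primary screen at 25 uM in duplicate; compounds passing threshold re-tested in concentration-response up to 50 uM; loss of binding fitted against DMSO.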

[8] = target: rat Serotonin, 5-Hydroxytryptamine Receptor (5HT), Non-Selective Binding, Htr1a (gene 24473) (UniProt P19327); assay: NVS_GPCR_r5HT_NonSelective: NovaScreen (NVS) G Protein-Coupled Receptor Assay for rat Serotonin, 5-Hydroxytryptamine Receptor (5HT), Non-Selective Binding (AID 2283295)
rat Serotonin, 5-Hydroxytryptamine Receptor (5HT), Non-Selective Binding, Htr1a (gene 24473), sequence (P19327 whole entry, looked up): as the sequence (P19327 whole entry, looked up) above
Procedure, shortened: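 Radioligand displacement on rat cortical membranes, 1 h incubation, filter-based scintillation counting. Primary duplicates at 25 uM, actives retested in concentration series; loss of signal fitted against DMSO as baseline.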

[9] = target: rat Adrenergic Receptor, Alpha 2 (Adra2), Non-selective Binding, Adra2a (gene 25083) (UniProt P22909); assay: NVS_GPCR_rAdra2_NonSelective: NovaScreen (NVS) G Protein-Coupled Receptor Assay for rat Adrenergic Receptor, Alpha 2 (Adra2), Non-selective Binding (AID 2283299)
rat Adrenergic Receptor, Alpha 2 (Adra2), Non-selective Binding, Adra2a (gene 25083), sequence (P22909 whole entry, looked up): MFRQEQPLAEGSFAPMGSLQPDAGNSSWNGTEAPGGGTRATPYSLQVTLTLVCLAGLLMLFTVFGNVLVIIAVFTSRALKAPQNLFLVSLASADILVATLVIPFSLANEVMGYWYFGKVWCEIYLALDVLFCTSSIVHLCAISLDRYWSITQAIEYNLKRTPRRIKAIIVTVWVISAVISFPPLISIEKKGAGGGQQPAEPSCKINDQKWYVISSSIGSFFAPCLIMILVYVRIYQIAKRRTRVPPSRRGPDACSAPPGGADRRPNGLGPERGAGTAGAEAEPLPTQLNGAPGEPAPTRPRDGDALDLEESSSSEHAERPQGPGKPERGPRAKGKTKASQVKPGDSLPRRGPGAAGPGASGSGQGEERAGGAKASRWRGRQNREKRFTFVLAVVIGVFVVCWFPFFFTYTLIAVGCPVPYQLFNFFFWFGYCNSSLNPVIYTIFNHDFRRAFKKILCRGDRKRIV
Procedure, shortened: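 Rat cortical membranes, radioligand competitive displacement read by filter-based scintillation counting 1.25 hours after dosing. Primary screen in duplicate at 25 uM; actives followed up in concentration series.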

[10] = target: human Opioid Receptor Mu (Opiate Mu), OPRM1 (gene 4988) (UniProt P35372); assay: NVS_GPCR_hOpiate_mu: NovaScreen (NVS) G Protein-Coupled Receptor Assay for human Opioid Receptor Mu (Opiate Mu) (AID 2283290);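 note: hits lower bound tracer signal versus DMSO meaning displacement of the ligand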
human Opioid Receptor Mu (Opiate Mu), OPRM1 (gene 4988), sequence (P35372 whole entry, looked up): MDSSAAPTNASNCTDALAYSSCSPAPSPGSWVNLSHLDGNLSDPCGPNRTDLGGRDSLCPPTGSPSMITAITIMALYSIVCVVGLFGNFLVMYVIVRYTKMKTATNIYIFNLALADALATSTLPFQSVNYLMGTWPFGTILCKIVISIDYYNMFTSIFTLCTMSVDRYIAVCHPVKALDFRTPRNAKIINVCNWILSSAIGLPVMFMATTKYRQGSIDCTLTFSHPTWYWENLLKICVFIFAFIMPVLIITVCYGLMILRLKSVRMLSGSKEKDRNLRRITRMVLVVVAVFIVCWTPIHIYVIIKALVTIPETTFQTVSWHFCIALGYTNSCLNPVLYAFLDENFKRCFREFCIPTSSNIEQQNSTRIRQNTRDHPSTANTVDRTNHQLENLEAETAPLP
Procedure, shortened: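 Cell-free radioligand binding to membranes from CHO cells expressing the receptor; bound tracer measured by filter-based scintillation counting 2.5 hours after dosing. Loss of signal versus DMSO baseline reflects displacement; primary screen at 25 uM in duplicate, actives followed up in concentration series.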

[11] = target: rat Adrenergic, Alpha 1A Receptor (Adra1A), Adra1a (gene 29412) (UniProt P43140); assay: NVS_GPCR_rAdra1A: NovaScreen (NVS) G Protein-Coupled Receptor Assay for rat Adrenergic, Alpha 1A Receptor (Adra1A) (AID 2283296)
rat Adrenergic, Alpha 1A Receptor (Adra1A), Adra1a (gene 29412), sequence (P43140 whole entry, looked up): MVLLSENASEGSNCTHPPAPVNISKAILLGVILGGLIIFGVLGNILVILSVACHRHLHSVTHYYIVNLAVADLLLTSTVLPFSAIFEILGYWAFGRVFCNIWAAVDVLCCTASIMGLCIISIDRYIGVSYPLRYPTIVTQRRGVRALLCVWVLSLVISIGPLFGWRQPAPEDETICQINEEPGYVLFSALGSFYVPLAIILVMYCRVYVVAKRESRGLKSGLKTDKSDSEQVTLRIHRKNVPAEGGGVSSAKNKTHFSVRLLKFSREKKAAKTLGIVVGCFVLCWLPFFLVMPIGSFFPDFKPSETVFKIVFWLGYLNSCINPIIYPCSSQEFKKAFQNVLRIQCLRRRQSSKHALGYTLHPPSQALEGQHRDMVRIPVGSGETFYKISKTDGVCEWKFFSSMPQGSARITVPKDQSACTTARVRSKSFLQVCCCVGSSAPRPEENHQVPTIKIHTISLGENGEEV
Procedure, shortened: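 Rat cortical membranes pretreated with chlorethyl clonidine; competitive radioligand displacement, 1 h. Filter-based scintillation counting. Primary screen in duplicate at 25 uM, actives followed in concentration series.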

[12] = target: rat Corticotropin Releasing Factor Receptor (CRF), Crhr1 (gene 58959) (UniProt P35353); assay: NVS_GPCR_rCRF: NovaScreen (NVS) G Protein-Coupled Receptor Assay for rat Corticotropin Releasing Factor Receptor (CRF) (AID 2283300)
rat Corticotropin Releasing Factor Receptor (CRF), Crhr1 (gene 58959), sequence (P35353 whole entry, looked up): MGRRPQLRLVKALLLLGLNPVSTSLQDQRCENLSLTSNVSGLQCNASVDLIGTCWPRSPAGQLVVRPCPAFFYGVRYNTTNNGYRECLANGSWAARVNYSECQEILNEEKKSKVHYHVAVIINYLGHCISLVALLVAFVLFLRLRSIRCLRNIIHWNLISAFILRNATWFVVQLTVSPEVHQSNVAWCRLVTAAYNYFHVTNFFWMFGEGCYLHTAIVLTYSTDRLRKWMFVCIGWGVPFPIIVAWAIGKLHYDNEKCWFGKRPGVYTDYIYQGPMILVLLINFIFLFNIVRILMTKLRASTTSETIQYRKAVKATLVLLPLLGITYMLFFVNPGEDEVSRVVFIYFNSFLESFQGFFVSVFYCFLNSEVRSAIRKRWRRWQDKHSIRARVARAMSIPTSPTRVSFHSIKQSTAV
Procedure, shortened: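 Rat cortical membranes used as receptor source in a radioligand competitive displacement binding assay; scintillation read 2 h after dosing. Primary screen run in duplicate at 25 uM; loss of signal versus DMSO baseline indicates binding.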

[13] = target: rat Histamine Receptor (H3), Hrh3 (gene 85268) (UniProt Q9QYN8); assay: NVS_GPCR_rH3: NovaScreen (NVS) G Protein-Coupled Receptor Assay for rat Histamine Receptor (H3) (AID 2283303)
rat Histamine Receptor (H3), Hrh3 (gene 85268), sequence (Q9QYN8 whole entry, looked up): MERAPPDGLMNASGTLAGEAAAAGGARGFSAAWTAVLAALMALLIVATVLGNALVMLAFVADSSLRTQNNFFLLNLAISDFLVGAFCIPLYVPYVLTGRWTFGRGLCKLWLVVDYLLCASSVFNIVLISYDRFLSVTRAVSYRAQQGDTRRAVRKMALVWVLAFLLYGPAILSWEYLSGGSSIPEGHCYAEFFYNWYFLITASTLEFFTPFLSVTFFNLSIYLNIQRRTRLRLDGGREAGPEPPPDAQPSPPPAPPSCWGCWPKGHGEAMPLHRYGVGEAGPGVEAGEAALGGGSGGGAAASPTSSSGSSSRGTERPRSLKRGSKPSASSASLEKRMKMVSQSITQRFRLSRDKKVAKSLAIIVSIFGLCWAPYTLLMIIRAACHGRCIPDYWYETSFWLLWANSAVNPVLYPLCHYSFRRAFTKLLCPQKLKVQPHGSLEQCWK
Procedure, shortened: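 Rat forebrain membranes incubated 1 h with compound; radioligand displacement measured by filter-based scintillation counting. Single-concentration duplicates at 25 µM, then concentration-response up to 50 µM, relative to DMSO.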

[14] = target: Adra2b (gene 24174) (UniProt P19328); assay: NVS_GPCR_rmAdra2B: NovaScreen (NVS) G Protein-Coupled Receptor Assay for hybird cells Adrenergic, Alpha 2B Receptor (Adra2B) (AID 2283306)
Adra2b (gene 24174), sequence (P19328 whole entry, looked up): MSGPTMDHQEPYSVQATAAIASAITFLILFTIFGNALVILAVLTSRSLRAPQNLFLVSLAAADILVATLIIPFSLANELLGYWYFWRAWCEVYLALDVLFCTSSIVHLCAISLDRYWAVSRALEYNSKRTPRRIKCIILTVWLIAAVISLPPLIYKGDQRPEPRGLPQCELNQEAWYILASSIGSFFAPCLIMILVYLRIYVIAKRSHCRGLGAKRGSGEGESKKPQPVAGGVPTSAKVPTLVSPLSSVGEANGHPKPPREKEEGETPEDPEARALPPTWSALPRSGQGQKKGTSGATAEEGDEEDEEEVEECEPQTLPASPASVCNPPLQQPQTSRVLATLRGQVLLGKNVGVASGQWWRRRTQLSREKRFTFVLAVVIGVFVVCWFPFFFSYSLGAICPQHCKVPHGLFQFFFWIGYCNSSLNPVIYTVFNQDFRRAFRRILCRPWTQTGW
Procedure, shortened: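 Radioligand filter-binding assay on membrane proteins from neuroglioma/blastoma hybrid cells (rodent), 1 h after dosing; scintillation counting, loss of signal vs DMSO. Primary screen in duplicate at 25 uM, actives then run in concentration series.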

[15] = target: rat Adrenergic, Alpha 1, Non-selective Receptor (Adra1), Adra1a (gene 29412) (UniProt P43140); assay: NVS_GPCR_rAdra1_NonSelective: NovaScreen (NVS) G Protein-Coupled Receptor Assay for rat Adrenergic, Alpha 1, Non-selective Receptor (Adra1) (AID 2283289)
rat Adrenergic, Alpha 1, Non-selective Receptor (Adra1), Adra1a (gene 29412), sequence (P43140 whole entry, looked up): as the sequence (P43140 whole entry, looked up) above
Procedure, shortened: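 Rat forebrain membranes; radioligand displacement read by filter-based scintillation counting 1 h after dosing. Primary screen in duplicate at 25 uM; hits (e.g. ≥30% inhibition) rerun as concentration–response to 50 uM max. Fitted versus DMSO.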

[16] = target: human Vasopressin 1A Receptor (V1A), AVPR1A (gene 552) (UniProt P37288); assay: NVS_GPCR_hV1A: NovaScreen (NVS) G Protein-Coupled Receptor Assay for human Vasopressin 1A Receptor (V1A) (AID 2283284)
human Vasopressin 1A Receptor (V1A), AVPR1A (gene 552), sequence (P37288 whole entry, looked up): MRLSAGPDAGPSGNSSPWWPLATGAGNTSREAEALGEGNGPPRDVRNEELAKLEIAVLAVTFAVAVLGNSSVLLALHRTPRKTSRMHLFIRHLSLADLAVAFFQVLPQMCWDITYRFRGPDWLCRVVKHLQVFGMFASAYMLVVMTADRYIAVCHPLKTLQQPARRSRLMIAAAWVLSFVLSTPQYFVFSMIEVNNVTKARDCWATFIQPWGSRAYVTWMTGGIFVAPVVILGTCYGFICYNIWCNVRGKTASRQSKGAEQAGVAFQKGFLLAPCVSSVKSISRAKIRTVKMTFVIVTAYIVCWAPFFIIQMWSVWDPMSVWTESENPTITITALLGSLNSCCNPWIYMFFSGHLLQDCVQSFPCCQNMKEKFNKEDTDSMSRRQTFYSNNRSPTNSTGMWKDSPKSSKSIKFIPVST
Procedure, shortened: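 Cell-free radioligand displacement on human platelet preparations, 1.5 h incubation, filter-based scintillation counting. Chemicals first tested in duplicate at 25 uM; actives then run in concentration-response up to 50 uM, loss of signal fitted against DMSO.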

`CC1(C)CCC(=Cc2ccc(Cl)cc2)C1(O)Cn1cncn1` (stereo unspecified) was tested, and the outcome [1] was “inactive” and the outcome [2] was “inactive”.
In the case of `CC1(C)C(C=C(Cl)Cl)C1C(=O)OC(C#N)c1cccc(Oc2ccccc2)c1` (stereo unspecified), the AC50 [3] is reported as 17.1 µM (active).
`CS(=O)(=O)c1cc(C(F)(F)F)ccc1C(=O)c1cnoc1C1CC1` was tested, and the AC50 [4] was 19.1 µM (active) and the outcome [5] was “inactive”.
In the case of `CCNP(=S)(OC)O/C(C)=C/C(=O)OC(C)C` (stereo unspecified), the outcome [6] is reported as “inactive” and the outcome [7] is reported as “inactive”.
For `N#Cc1c[nH]cc1-c1cccc2c1OC(F)(F)O2`, the outcome [8] was “inactive” and the outcome [9] was “inactive”.
For `CNC(=O)N(C)c1nnc(C(C)(C)C)s1`, the outcome [5] was “inactive”.
`COP(=S)(OC)SCn1nnc2ccccc2c1=O` was tested, and the AC50 [4] was 25 µM (active) and the outcome [10] was “inactive”.
In the case of `CNC(=O)Oc1cccc2ccccc12`, the outcome [11] is reported as “inactive”.
In the case of `CC(C)=CC1C(C(=O)OCc2coc(Cc3ccccc3)c2)C1(C)C` (stereo unspecified), the AC50 [10] is reported as 7.58 µM (active).
With `COC(=O)N(C(=O)N1CO[C@@]2(C(=O)OC)Cc3cc(Cl)ccc3C2=N1)c1ccc(OC(F)(F)F)cc1` the outcome [8] was “inactive”, the outcome [9] was “inactive” and the outcome [12] was “inactive”.
In the case of `CCCN(CC)CC1COC2(CCC(C(C)(C)C)CC2)O1` (stereo unspecified), the AC50 [9] is reported as 16.7 µM (active), the AC50 [13] is reported as 12.2 µM (active) and the AC50 [14] is reported as 25 µM (active).
In the case of `Cc1ccc(N=CN(C)C=Nc2ccc(C)cc2C)c(C)c1`, the AC50 [1] is reported as 0.463 µM (active), the AC50 [15] is reported as 1.5 µM (active) and the outcome [8] is reported as “inactive”. For the same compound, the outcome [11] was “inactive”, the AC50 [9] was 0.219 µM (active) and the AC50 [14] was 0.779 µM (active).
For `CC(C)N1C(=O)N(c2ccccc2)CSC1=NC(C)(C)C`, the outcome [4] was “inactive”.
In the case of `O=c1n(Cl)c(=O)n(Cl)c(=O)n1Cl`, the outcome [4] is reported as “inactive”.
With `CN/C(=N\[N+](=O)[O-])NCc1cnc(Cl)s1` the outcome [16] was “inactive” and the AC50 [14] was 8.79 µM (active).
In the case of `CCSC(=O)N1CCCCCC1`, the outcome [5] is reported as “inactive”.

From PubChem BioAssay (EPA / NIEHS)
